Compounds with a hit are over-represented: about 4% of the library has one in this group of screens.
MITF act: activators of MITF-driven TRPM1 promoter activity in SK-MEL-5 cells; activation, % at 12.5 µM; SK-MEL-5 TRPM1-promoter luciferase, 24 h; % of positive control, neutral wells = 0; 0.75% of 300,000 active;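 active means mean activation of at least 80% with every replicate also reaching 80%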
Wnt act: Wnt/beta-catenin pathway activation; Wnt/beta-catenin reporter cell assay, activator, plate reader; activation, % at 9.35 µM; 1.2% of 300,000 active; AID 743398; in the data active means activation above about 30%, passing the limit was not always enough
PAX8 reporter: PAX8 transcriptional activity inhibition. RMG-I TPO-luciferase reporter, SteadyGlo, 24 h. inhibition, % at 12.6 µM. 1.2% of 360,000 active. AID 652154;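 active means mean replicate inhibition at least 60% with every replicate also reaching 60%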;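 further: luciferase light reporting Pax8 driven TPO promoter activity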
EWS-Fli inh: EWS/Fli transcriptional activity inhibition; A673 NR0B1-luciferase reporter, viability-normalised; inhibition, % at 12.6 µM; 0.67% of 350,000 active; AID 651661;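 active means mean inhibition of at least 50% after viability correction, with every replicate also passing that limit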;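 further: firefly luciferase signal divided by Alamar Blue viability fluorescence both relative to DMSO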
esBAF inh: SWI/SNF esBAF complex inhibition; mouse ES cells, Bmi1-luciferase knock-in reporter, 24 h; 100% = twice the neutral-well signal; reporter increase, % at 12.5 µM; 2% of 350,000 active; in the data active means activation above about 40%;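 further: a rise in the Bmi1 reporter signal indicates esBAF inhibition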
TRPM1 prom inh: reduces MITF-dependent TRPM1 promoter luciferase signal; AID 488899; SK-MEL-5 TRPM1 promoter luciferase, 24 h; 0.83% of 330,000 active; inhibition, % at 12.5 µM;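 active means mean inhibition across replicates of 60% or more, whatever share of single replicates reaches that level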
Numbers stand for hits; n = inactive; u = inconclusive; x = no result shown.

SMILES | MITF act | Wnt act | PAX8 reporter | EWS-Fli inh | esBAF inh | TRPM1 prom inh
O=C(Nc1cccc(F)c1)N1CCCCN2[C@H](CO)[C@@H](c3ccc(C#Cc4ccccc4)cc3)[C@H]2C1 | x | x | 116 | n | x | x
O=C(COc1ccc2oc(-c3ccccc3)cc(=O)c2c1)Nc1ccccc1 | n | n | n | x | x | n
CC(=O)Nc1cc(C(=O)O)ccc1S(=O)(=O)c1ccc(C)cc1 | n | x | x | x | n | n
CCC(=O)N1[C@H](CO)[C@H](c2ccc(C#CC3CCCCC3)cc2)[C@@H]1CNC(C)C | x | x | x | n | x | x
Cc1ccc(C(=O)CCNc2ccc(Br)cc2)o1 | n | n | x | x | n | n
CN(C)CC(=O)Nc1ccc2c(c1)[C@H]1C[C@H](CC(=O)NCCN3CCCCC3)O[C@H](CO)[C@H]1O2 | x | x | n | n | n | x
CCCn1c(=O)c(C(=O)Nc2ccccc2N)c(O)c2ccccc21 | x | n | n | n | 43.0 | x
CO[C@H]1CN(C)C(=O)c2ccc(NC(=O)C3CC3)cc2OC[C@@H](C)N(C(=O)C2CCCCC2)C[C@@H]1C | x | x | x | n | n | x
O=c1c2ccccc2oc2cc(-c3ccc4[nH]ccc4c3)ccc12 | n | n | n | n | n | n
CC(C)OC(=O)c1ccc2ccc(-c3ccccc3)nc2c1 | x | n | n | n | 54.6 | x
CCCc1cc(C(=O)Nc2cc(Cl)ccc2O)no1 | u | n | n | n | 82.7 | n
C[C@@H]1CCCCO[C@@H](CN(C)Cc2ccc(Cl)c(Cl)c2)[C@@H](C)CN([C@@H](C)CO)C(=O)c2cc(NC(=O)Nc3ccccc3)ccc2O1 | x | x | 81.0 | n | n | x
CC(=O)OC(C(=O)Nc1nccs1)c1ccccc1 (stereo not drawn) | x | n | n | n | n | n
CCS(=O)(=O)Nc1ccc2c(c1)C(=O)N(C)C[C@H](OC)[C@H](C)CN(Cc1nccs1)[C@@H](C)CO2 | x | x | x | n | n | x
Cc1ccc(Nc2ncnc3ccccc23)cc1 | u | x | n | n | 46 | n
CCC(=O)Oc1ccc2oc(=O)cc(C)c2c1 | n | n | n | x | n | n
CC(C)(C)C(=O)NC(=S)NNC(=O)c1sc2ccccc2c1Cl | n | x | x | x | x | 80
O=C(Nc1cnccn1)Nc1ccccc1Cl | n | n | n | n | n | n
COCCNC(=S)NC(=O)c1ccc(C(C)(C)C)cc1 | 87.1 | n | n | n | n | n
CC[n+]1c(/C=C2\Sc3ccccc3N2C)ccc2cccc(C)c21 | n | n | 61 | n | x | 104
C[C@@H]1CN([C@H](C)CO)C(=O)c2cc(C#CC3CCCC3)cnc2O[C@H]1CN(C)C(=O)C1CCCCC1 | x | x | n | n | n | x
C[C@H](NC(=O)C[C@@H]1CC[C@@H]2[C@H](COC[C@H](O)CN2C(=O)Nc2cccc(F)c2)O1)c1ccccc1 | x | x | n | n | n | x
CC12CCC(=O)N1C(C(=O)OCC(=O)Nc1cccc(S(=O)(=O)N3CCCCCC3)c1)CS2 (stereo not drawn) | n | n | 84.2 | n | x | n
O=C(NCC[C@@H]1CC[C@H](NS(=O)(=O)c2ccc(F)cc2)[C@H](CO)O1)c1ccccc1F | x | x | x | n | x | x
CCN1[C@@H]2c3ccc(-c4cccc(OC)c4)c(=O)n3C[C@@H]2[C@@H](CO)[C@@H]1C(=O)N(C)C | x | x | n | n | n | x
SMILES | MITF act | Wnt act | PAX8 reporter | EWS-Fli inh | esBAF inh | TRPM1 prom inh
Cc1ccc2nc3cc([N+](=O)[O-])cc([N+](=O)[O-])c3cc2c1 | n | n | n | 61.0 | x | 62.6
CC(=O)Nc1ccc(/C=C/c2nc3ccccc3[nH]c2=O)cc1 | n | n | n | n | n | n
COC(=O)Cc1cc(=O)[nH]c(Nc2nc3ccccc3o2)n1 | n | x | x | x | x | n
Cc1ccc(-c2cc(-c3ccccc3)no2)c(O)c1 | n | x | n | x | x | n
CC(C)(C)c1ccc(S(=O)(=O)CCc2ccccn2)cc1 | n | n | x | x | 70.5 | n
Cc1ccc(-c2cc(C(F)F)n3ncc(C(=O)N4CCCc5ccccc54)c3n2)cc1 | n | n | n | x | n | n
COc1cccc(C(=O)Nc2ccc3c(c2)C(=O)N(C)C[C@@H](OC)[C@@H](C)CN[C@@H](C)CO3)c1 | x | x | x | n | n | x
Cc1ccc(S(=O)(=O)Nc2ccc3c(c2)CC(=O)N([C@@H](C)CO)C[C@H](C)[C@H](CN(C)Cc2ccc(Cl)c(Cl)c2)O3)cc1 | x | x | n | 69 | n | x
COC(=O)c1ccsc1NC(=O)CCS(=O)(=O)c1ccc(Cl)cc1 | n | n | 82.9 | n | n | n
O=C(O)CCCN1C(=O)/C(=C\C(Cl)=C\c2ccccc2)SC1=S | n | n | 114.5 | u | n | 66.3

Bioassay records as filed in PubChem.
